Experiments:
Assay in all cases: DAPPL (digital affinity profiling via proximity ligation, sequencing); 10 mM Tris-HCl pH 7.5, 50 mM NaCl, 1 mM DTT, 4% glycerol, room temperature, 30 min; GST-TFs on glutathione beads, 16-mer random dsDNA library, 0.1% formaldehyde crosslink after washing; high values mean tight binding
Settings in all cases: protein: recombinant; tags: N-terminal GST; dsDNA, one strand shown
FLI1 = target: T1, FLI1 (Homo sapiens, UniProt Q01543 1-452)
T1 sequence: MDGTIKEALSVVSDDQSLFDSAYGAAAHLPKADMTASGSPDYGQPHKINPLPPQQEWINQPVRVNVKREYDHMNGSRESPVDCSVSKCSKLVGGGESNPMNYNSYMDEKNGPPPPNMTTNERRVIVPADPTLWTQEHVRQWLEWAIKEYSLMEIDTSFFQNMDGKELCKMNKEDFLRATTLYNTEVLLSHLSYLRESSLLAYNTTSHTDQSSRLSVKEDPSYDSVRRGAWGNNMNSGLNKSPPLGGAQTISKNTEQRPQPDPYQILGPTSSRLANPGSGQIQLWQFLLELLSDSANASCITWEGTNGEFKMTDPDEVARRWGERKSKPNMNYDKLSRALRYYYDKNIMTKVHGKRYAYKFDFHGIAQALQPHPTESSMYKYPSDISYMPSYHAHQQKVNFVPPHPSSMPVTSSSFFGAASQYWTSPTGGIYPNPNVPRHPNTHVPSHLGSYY
Outline: (§1)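 Human transcription factors carrying a GST fusion were produced in yeast, bound to glutathione beads, tagged with DNA barcodes and pooled together with a tag-only sample. Each pool was held with 200 nmole of a random double-stranded 16-mer DNA library in Tris/NaCl/DTT/glycerol buffer for 30 min at room temperature, then washed, crosslinked in 0.1% formaldehyde, proximity-ligated with BsaI/T4 ligase (1 h, 37 °C), PCR-amplified and sequenced on an Illumina NextSeq500. Binding signal is the read frequency of each hexamer for a given factor divided by its frequency in the tag-only sample.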

ELK1 = target: T2, ELK1 (Homo sapiens, UniProt P19419 1-428)
T2 sequence: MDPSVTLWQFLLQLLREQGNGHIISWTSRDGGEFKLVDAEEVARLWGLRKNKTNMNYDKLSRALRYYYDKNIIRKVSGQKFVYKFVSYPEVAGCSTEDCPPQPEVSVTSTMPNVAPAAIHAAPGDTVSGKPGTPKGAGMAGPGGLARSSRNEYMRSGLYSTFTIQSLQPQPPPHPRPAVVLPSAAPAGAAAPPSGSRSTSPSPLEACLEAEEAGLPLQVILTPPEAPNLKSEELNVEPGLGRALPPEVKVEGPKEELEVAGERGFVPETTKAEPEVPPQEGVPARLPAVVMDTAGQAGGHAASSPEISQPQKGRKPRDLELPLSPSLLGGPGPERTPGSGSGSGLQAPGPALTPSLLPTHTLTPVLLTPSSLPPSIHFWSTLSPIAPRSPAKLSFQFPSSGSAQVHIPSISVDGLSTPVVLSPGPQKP
Outline: as §1

GABPA = target: T3, GABPA (Homo sapiens, UniProt Q06546 1-454)
T3 sequence: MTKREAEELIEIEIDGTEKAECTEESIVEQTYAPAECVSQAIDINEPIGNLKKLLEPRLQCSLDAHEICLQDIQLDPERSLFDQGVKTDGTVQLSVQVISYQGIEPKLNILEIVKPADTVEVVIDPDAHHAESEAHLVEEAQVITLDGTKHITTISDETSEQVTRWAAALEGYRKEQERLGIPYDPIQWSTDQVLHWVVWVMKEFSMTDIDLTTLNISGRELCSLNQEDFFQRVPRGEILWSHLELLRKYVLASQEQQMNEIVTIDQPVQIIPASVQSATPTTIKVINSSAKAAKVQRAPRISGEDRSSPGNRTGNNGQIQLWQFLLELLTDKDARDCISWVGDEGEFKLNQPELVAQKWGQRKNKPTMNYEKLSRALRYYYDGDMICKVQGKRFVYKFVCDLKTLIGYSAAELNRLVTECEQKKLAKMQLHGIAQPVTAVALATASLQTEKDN
Outline: as §1

ERG = target: T4, ERG (Homo sapiens, UniProt P11308 1-479)
T4 sequence: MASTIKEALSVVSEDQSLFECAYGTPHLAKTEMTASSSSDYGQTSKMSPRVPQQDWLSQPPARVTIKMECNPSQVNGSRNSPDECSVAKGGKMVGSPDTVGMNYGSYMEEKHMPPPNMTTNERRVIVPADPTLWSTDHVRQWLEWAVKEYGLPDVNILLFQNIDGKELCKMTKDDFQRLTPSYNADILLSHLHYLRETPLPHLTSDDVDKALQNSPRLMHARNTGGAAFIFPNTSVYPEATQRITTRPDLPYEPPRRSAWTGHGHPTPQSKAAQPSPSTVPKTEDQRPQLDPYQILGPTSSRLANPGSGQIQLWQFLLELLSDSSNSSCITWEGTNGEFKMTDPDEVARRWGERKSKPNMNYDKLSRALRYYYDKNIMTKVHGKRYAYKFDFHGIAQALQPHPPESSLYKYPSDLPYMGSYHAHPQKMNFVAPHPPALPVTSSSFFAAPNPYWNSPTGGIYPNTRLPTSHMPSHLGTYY
Outline: as §1

ELF1 = ELF1 (Homo sapiens, UniProt P32519 1-619)
Outline: as §1

EHF = target: T5, EHF (Homo sapiens, UniProt Q9NZC4 1-300)
T5 sequence: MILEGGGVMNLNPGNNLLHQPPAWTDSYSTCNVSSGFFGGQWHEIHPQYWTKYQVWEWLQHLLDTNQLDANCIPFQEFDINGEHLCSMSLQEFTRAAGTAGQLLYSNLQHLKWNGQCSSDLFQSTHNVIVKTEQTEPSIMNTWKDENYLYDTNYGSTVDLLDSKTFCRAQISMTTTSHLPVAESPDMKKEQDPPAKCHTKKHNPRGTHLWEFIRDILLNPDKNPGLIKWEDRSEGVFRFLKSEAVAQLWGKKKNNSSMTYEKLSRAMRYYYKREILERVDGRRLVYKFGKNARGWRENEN
Outline: as §1

SPI1 = SPI1 (Homo sapiens, UniProt P17947 1-270)
Outline: as §1

SPIB = SPIB (Homo sapiens, UniProt Q01892 1-262)
Outline: as §1

ELK3 = target: T6, ELK3 (Homo sapiens, UniProt P41970 1-407)
T6 sequence: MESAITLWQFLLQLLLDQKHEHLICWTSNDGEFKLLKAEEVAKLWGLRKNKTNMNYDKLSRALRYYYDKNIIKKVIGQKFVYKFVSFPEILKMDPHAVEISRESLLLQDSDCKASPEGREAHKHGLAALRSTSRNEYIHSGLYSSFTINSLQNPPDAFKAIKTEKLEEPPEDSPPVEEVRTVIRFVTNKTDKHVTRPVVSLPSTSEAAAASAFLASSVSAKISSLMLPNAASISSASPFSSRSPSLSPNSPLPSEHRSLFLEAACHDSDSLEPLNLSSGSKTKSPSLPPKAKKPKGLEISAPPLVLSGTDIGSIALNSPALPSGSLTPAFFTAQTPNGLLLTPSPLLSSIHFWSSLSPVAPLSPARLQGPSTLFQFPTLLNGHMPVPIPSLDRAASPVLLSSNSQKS
Outline: as §1

Sequence of ELF1 (P32519 whole entry): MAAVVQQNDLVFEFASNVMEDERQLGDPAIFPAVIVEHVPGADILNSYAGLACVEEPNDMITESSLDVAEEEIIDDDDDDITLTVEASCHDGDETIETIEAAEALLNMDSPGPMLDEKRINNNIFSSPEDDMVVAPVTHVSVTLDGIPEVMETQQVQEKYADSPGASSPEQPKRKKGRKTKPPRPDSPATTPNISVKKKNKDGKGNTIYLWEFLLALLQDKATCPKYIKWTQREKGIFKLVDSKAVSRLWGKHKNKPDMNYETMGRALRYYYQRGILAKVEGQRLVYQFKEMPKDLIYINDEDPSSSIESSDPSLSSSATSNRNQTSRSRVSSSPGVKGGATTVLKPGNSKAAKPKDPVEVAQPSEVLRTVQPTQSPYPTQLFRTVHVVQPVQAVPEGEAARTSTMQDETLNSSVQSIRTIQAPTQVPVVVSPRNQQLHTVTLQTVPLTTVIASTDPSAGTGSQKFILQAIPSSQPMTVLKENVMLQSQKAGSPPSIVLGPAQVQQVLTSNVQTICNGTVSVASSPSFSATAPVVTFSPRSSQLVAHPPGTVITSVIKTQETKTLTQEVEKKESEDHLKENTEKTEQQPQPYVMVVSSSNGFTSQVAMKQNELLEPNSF
Sequence of SPIB (Q01892 whole entry): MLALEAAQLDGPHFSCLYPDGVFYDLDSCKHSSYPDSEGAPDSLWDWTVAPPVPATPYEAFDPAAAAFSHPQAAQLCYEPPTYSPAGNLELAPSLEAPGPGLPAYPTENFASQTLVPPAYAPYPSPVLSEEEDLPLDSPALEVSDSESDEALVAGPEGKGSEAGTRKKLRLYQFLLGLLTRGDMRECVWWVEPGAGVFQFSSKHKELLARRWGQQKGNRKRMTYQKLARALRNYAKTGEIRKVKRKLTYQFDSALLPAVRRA

Row | Sequence | binding signal (FLI1) | binding signal (ELK1) | binding signal (GABPA) | binding signal (ERG) | binding signal (ELF1) | binding signal (EHF) | binding signal (SPI1) | binding signal (SPIB) | binding signal (ELK3)
1 | AAAACA | 1.35 fold enrichment (6-mer frequency, TF over GST control) | 1.22 fold enrichment (6-mer frequency, TF over GST control) | 1.35 fold enrichment (6-mer frequency, TF over GST control) | 1.34 fold enrichment (6-mer frequency, TF over GST control) | 1.31 fold enrichment (6-mer frequency, TF over GST control) | 1.31 fold enrichment (6-mer frequency, TF over GST control) | 1.36 fold enrichment (6-mer frequency, TF over GST control) | 1.24 fold enrichment (6-mer frequency, TF over GST control) | 1.28 fold enrichment (6-mer frequency, TF over GST control)
2 | TTTGCT | 1.25 fold enrichment (6-mer frequency, TF over GST control) | 1.17 fold enrichment (6-mer frequency, TF over GST control) | 1.29 fold enrichment (6-mer frequency, TF over GST control) | 1.18 fold enrichment (6-mer frequency, TF over GST control) | 1.21 fold enrichment (6-mer frequency, TF over GST control) | 1.18 fold enrichment (6-mer frequency, TF over GST control) | 1.21 fold enrichment (6-mer frequency, TF over GST control) | 1.24 fold enrichment (6-mer frequency, TF over GST control) | 1.25 fold enrichment (6-mer frequency, TF over GST control)
3 | GACTCC | 1.35 fold enrichment (6-mer frequency, TF over GST control) | 1.23 fold enrichment (6-mer frequency, TF over GST control) | 1.29 fold enrichment (6-mer frequency, TF over GST control) | 1.3 fold enrichment (6-mer frequency, TF over GST control) | 1.35 fold enrichment (6-mer frequency, TF over GST control) | 1.37 fold enrichment (6-mer frequency, TF over GST control) | 1.35 fold enrichment (6-mer frequency, TF over GST control) | 1.38 fold enrichment (6-mer frequency, TF over GST control) | 1.25 fold enrichment (6-mer frequency, TF over GST control)
4 | ATTCGC | 1.18 fold enrichment (6-mer frequency, TF over GST control) | 1.15 fold enrichment (6-mer frequency, TF over GST control) | 1.25 fold enrichment (6-mer frequency, TF over GST control) | 1.25 fold enrichment (6-mer frequency, TF over GST control) | 1.15 fold enrichment (6-mer frequency, TF over GST control) | 1.18 fold enrichment (6-mer frequency, TF over GST control) | 1.21 fold enrichment (6-mer frequency, TF over GST control) | 1.33 fold enrichment (6-mer frequency, TF over GST control) | 1.06 fold enrichment (6-mer frequency, TF over GST control)
5 | ACATAT | 1.18 fold enrichment (6-mer frequency, TF over GST control) | 1.25 fold enrichment (6-mer frequency, TF over GST control) | 1.3 fold enrichment (6-mer frequency, TF over GST control) | 1.25 fold enrichment (6-mer frequency, TF over GST control) | 1.27 fold enrichment (6-mer frequency, TF over GST control) | 1.22 fold enrichment (6-mer frequency, TF over GST control) | 1.2 fold enrichment (6-mer frequency, TF over GST control) | 1.2 fold enrichment (6-mer frequency, TF over GST control) | 1.28 fold enrichment (6-mer frequency, TF over GST control)
6 | CTAATC | 1.32 fold enrichment (6-mer frequency, TF over GST control) | 1.39 fold enrichment (6-mer frequency, TF over GST control) | 1.34 fold enrichment (6-mer frequency, TF over GST control) | 1.32 fold enrichment (6-mer frequency, TF over GST control) | 1.32 fold enrichment (6-mer frequency, TF over GST control) | 1.35 fold enrichment (6-mer frequency, TF over GST control) | 1.26 fold enrichment (6-mer frequency, TF over GST control) | 1.45 fold enrichment (6-mer frequency, TF over GST control) | 1.44 fold enrichment (6-mer frequency, TF over GST control)
7 | CCGAAT | 1.23 fold enrichment (6-mer frequency, TF over GST control) | 1.1 fold enrichment (6-mer frequency, TF over GST control) | 1.25 fold enrichment (6-mer frequency, TF over GST control) | 1.07 fold enrichment (6-mer frequency, TF over GST control) | 1.22 fold enrichment (6-mer frequency, TF over GST control) | 1.24 fold enrichment (6-mer frequency, TF over GST control) | 1.2 fold enrichment (6-mer frequency, TF over GST control) | 1.22 fold enrichment (6-mer frequency, TF over GST control) | 1.14 fold enrichment (6-mer frequency, TF over GST control)
